From PubChem BioAssay (EPA / NIEHS)
The source made the active and inactive calls. The calls were made as follows: active = hit-call score of the fitted dose curve at least 0.9, where 1 is the maximum; inactive = score below 0.9.

Tests used:
Conditions in all cases: mRNA level, 48 h; actives raise or lower the signal
[1] = read-out: adenosine kinase (ADK) gene, ADK (gene 132); assay: LTEA_HepaRG_ADK: Life Technologies and Expression Analysis (LTEA) Assay for adenosine kinase (ADK) gene using HepaRG (AID 2283471)
Summary of the method: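 Read-out is ADK transcript level measured by qRT-PCR and normalised to three housekeeping genes. Cells are human HepaRG, dosed for 48 h at up to 100 uM in 0.5% DMSO. Gain or loss of signal is fitted against DMSO controls.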

BCL2L11 (gene 10018) = assay: LTEA_HepaRG_BCL2L11: Life Technologies and Expression Analysis (LTEA) Assay for Bcl-2 (BCL2L11) gene using HepaRG (AID 2283473)
Summary of the method: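 HepaRG, 48 h exposure, 8-pt half-log series from 100 uM in 0.5% DMSO, duplicates; qRT-PCR (Fluidigm TaqMan) for BCL2L11, housekeeping-normalized; bidirectional curve fit relative to DMSO baseline.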

[2] = read-out: Apolipoprotein A-V (APOA5) gene, APOA5 (gene 116519); assay: LTEA_HepaRG_APOA5: Life Technologies and Expression Analysis (LTEA) Assay for Apolipoprotein A-V (APOA5) gene using HepaRG (AID 2283474)
Summary of the method: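 HepaRG, 48 h chemical exposure in serum-free induction medium, 8-pt half-log series (top 100 uM), 0.5% DMSO vehicle, duplicates. Readout: APOA5 mRNA by qRT-PCR, housekeeping-normalized; bidirectional fit vs DMSO baseline.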

[3] = read-out: Apoptosis regulator Bcl-2 (Homo sapiens) (UniProt P10415); assay: LTEA_HepaRG_BCL2: Life Technologies and Expression Analysis (LTEA) Assay for Bcl-2 gene using HepaRG (AID 2283475)
Summary of the method: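 Each chemical was tested in duplicate on HepaRG cultures held in serum-free induction medium for 48 h, highest concentration 100 uM with half-log dilutions. Transcript levels came from multiplexed qRT-PCR, normalised to housekeeping genes; activity was scored in either direction relative to DMSO.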

[4] = read-out: Bcl-2 (BID) gene, BID (gene 637); assay: LTEA_HepaRG_BID: Life Technologies and Expression Analysis (LTEA) Assay for Bcl-2 (BID) gene using HepaRG (AID 2283476)
Summary of the method: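 Assay used HepaRG hepatic cells treated 48 h in serum-free medium with half-log dilutions from 100 uM. Endpoint: BID mRNA, qRT-PCR, normalized to ACTB/GAPDH/POLR2A.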

Caspase-3 (Homo sapiens) = Caspase-3 (Homo sapiens) (UniProt P42574); assay: LTEA_HepaRG_CASP3: Life Technologies and Expression Analysis (LTEA) Assay for cysteine-aspartic acid protease (CASP3) using HepaRG (AID 2283477)
Summary of the method: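 HepaRG, 48 h exposure, 8 conc. (top 100 uM, half-log steps, duplicate), 0.5% DMSO vehicle; qRT-PCR of CASP3 transcript, housekeeping-normalised (ACTB/GAPDH/POLR2A); bidirectional curve fit vs DMSO baseline.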

[5] = read-out: Cytochrome P450 (CYP24A1), CYP24A1 (gene 1591); assay: LTEA_HepaRG_CYP24A1: Life Technologies and Expression Analysis (LTEA) Assay for Cytochrome P450 (CYP24A1) using HepaRG (AID 2283478)
Summary of the method: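 qRT-PCR read-out: CYP24A1 transcript levels normalized to three housekeeping genes, bidirectional curve fits against 0.5% DMSO baseline. Human HepaRG cells treated 48 h with chemicals at eight concentrations from 100 uM in half-log steps.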

[6] = read-out: Cytochrome P450 (CYP1A2), CYP1A2 (gene 1544); assay: LTEA_HepaRG_CYP1A2: Life Technologies and Expression Analysis (LTEA) Assay for Cytochrome P450 (CYP1A2) using HepaRG (AID 2283479)
Summary of the method: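 HepaRG, 48 h exposure, top 100 uM, half-log 8-pt, 0.5% DMSO vehicle, duplicates. Readout: TaqMan qRT-PCR of CYP1A2 mRNA, housekeeping-normalized (ACTB/GAPDH/POLR2A). Gain/loss fit relative to DMSO baseline.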

[7] = read-out: cysteine-aspartic acid protease (CASP8), CASP8 (gene 841); assay: LTEA_HepaRG_CASP8: Life Technologies and Expression Analysis (LTEA) Assay for cysteine-aspartic acid protease (CASP8) using HepaRG (AID 2283480)
Summary of the method: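 Concentration-response in duplicate up to 100 uM (half-log steps, 0.5% DMSO) on differentiated HepaRG cultures for 48 h. Expression change of CASP8 mRNA is determined by TaqMan qRT-PCR with housekeeping-gene normalization.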

[8] = read-out: Cytochrome P450 (CYP2B6), CYP2B6 (gene 1555); assay: LTEA_HepaRG_CYP2B6: Life Technologies and Expression Analysis (LTEA) Assay for Cytochrome P450 (CYP2B6) using HepaRG (AID 2283481)
Summary of the method: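 Read-out is CYP2B6 mRNA by TaqMan qRT-PCR, normalized to three housekeeping genes and fitted bidirectionally against 0.5% DMSO baseline. Human HepaRG cells received test chemicals for 48 h, top concentration 100 uM, half-log dilutions.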

[9] = read-out: Cytochrome P450 2C19 (Homo sapiens) (UniProt P33261); assay: LTEA_HepaRG_CYP2C19: Life Technologies and Expression Analysis (LTEA) Assay for CYP2C19 using HepaRG (AID 2283482)
Summary of the method: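 HepaRG, 48 h chemical exposure, 8-pt half-log series from 100 uM in 0.5% DMSO, duplicates. Readout: CYP2C19 mRNA by TaqMan qRT-PCR, housekeeping-normalized. Bidirectional fit vs DMSO baseline; phenobarbital 1mM as induction control.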

CYP2C8 (gene 1558) = assay: LTEA_HepaRG_CYP2C8: Life Technologies and Expression Analysis (LTEA) Assay for CYP2C8 using HepaRG (AID 2283483)
Summary of the method: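 This is a transcriptional endpoint in HepaRG cultures: 48 h exposure, highest concentration 100 uM. CYP2C8 mRNA is quantified by TaqMan qRT-PCR.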

CYP2C9 (gene 1559) = assay: LTEA_HepaRG_CYP2C9: Life Technologies and Expression Analysis (LTEA) Assay for CYP2C9 using HepaRG (AID 2283484)
Summary of the method: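 Eight-point concentration-response (highest 100 uM, half-log dilutions) in HepaRG cells for 48 h; CYP2C9 expression by qRT-PCR normalized to ACTB, GAPDH, POLR2A. Bidirectional fit, DMSO baseline.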

CYP2E1 (gene 1571) = assay: LTEA_HepaRG_CYP2E1: Life Technologies and Expression Analysis (LTEA) Assay for CYP2E1 using HepaRG (AID 2283485)
Summary of the method: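 Assay uses 48 h exposure of HepaRG hepatic cells, eight concentrations to 100 uM. Expression of CYP2E1 is quantified by TaqMan qRT-PCR with ACTB, GAPDH and POLR2A normalization; curves fitted in both directions relative to vehicle.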

CYP4A11 (gene 1579) = assay: LTEA_HepaRG_CYP4A11: Life Technologies and Expression Analysis (LTEA) Assay for CYP4A11 using HepaRG (AID 2283486)
Summary of the method: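 CYP4A11 transcript levels were quantified by TaqMan qRT-PCR after HepaRG human liver cells were treated for 48 hours with test chemicals (top 100 uM, half-log dilutions, 0.5% DMSO). Gain or loss of signal was fitted relative to DMSO.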

[10] = read-out: Cytochrome P450 3A4 (Homo sapiens) (UniProt P08684); assay: LTEA_HepaRG_CYP3A4: Life Technologies and Expression Analysis (LTEA) Assay for CYP3A4 using HepaRG (AID 2283487)
Summary of the method: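 HepaRG, 48 h exposure, 8-pt CRC from 100 uM (half-log), 0.5% DMSO, duplicates; serum-free induction medium. Readout: CYP3A4 mRNA, qRT-PCR, ACTB/GAPDH/POLR2A normalization. Bidirectional fit vs DMSO.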

[11] = read-out: DNA damage-inducible transcript 3 (DDIT3), DDIT3 (gene 1649); assay: LTEA_HepaRG_DDIT3: Life Technologies and Expression Analysis (LTEA) Assay for DNA damage-inducible transcript 3 (DDIT3) using HepaRG (AID 2283488)
Summary of the method: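 Eight-point concentration-response (100 uM highest, half-log dilutions) in HepaRG, 48 h, duplicate wells. Endpoint: qRT-PCR mRNA, normalized (ACTB, GAPDH, POLR2A), bidirectional fitting with DMSO as baseline.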

[12] = read-out: Pro-epidermal growth factor (Homo sapiens) (UniProt P01133); assay: LTEA_HepaRG_EGF: Life Technologies and Expression Analysis (LTEA) Assay for Epidermal growth factor (EGF) using HepaRG (AID 2283489)
Summary of the method: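 qRT-PCR readout of EGF transcript after 48 h chemical exposure of HepaRG cells; eight concentrations from 100 uM down in half-log steps, duplicate wells, 0.5% DMSO vehicle. Bidirectional curve fitting against DMSO baseline.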

[13] = read-out: Early growth response protein 1 (EGR1) transcription factor, EGR1 (gene 1958); assay: LTEA_HepaRG_EGR1: Life Technologies and Expression Analysis (LTEA) Assay for Early growth response protein 1 (EGR1) transcription factor using HepaRG (AID 2283490)
Summary of the method: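 EGR1 expression change in human HepaRG after 48 h chemical exposure, assessed by housekeeping-normalized qRT-PCR; concentration-response up to 100 uM, fitted in both directions against DMSO controls.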

Measured: AC50

Apoptosis regulator Bcl-2 (Homo sapiens), sequence (P10415 whole entry, looked up): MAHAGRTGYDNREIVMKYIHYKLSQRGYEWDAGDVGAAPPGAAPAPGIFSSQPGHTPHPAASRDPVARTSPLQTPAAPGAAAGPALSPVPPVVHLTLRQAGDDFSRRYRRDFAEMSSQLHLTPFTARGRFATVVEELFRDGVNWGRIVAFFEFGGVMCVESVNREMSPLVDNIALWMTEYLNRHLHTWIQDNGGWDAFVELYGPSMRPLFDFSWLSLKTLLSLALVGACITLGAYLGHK
Cytochrome P450 3A4 (Homo sapiens), sequence (P08684 whole entry, looked up): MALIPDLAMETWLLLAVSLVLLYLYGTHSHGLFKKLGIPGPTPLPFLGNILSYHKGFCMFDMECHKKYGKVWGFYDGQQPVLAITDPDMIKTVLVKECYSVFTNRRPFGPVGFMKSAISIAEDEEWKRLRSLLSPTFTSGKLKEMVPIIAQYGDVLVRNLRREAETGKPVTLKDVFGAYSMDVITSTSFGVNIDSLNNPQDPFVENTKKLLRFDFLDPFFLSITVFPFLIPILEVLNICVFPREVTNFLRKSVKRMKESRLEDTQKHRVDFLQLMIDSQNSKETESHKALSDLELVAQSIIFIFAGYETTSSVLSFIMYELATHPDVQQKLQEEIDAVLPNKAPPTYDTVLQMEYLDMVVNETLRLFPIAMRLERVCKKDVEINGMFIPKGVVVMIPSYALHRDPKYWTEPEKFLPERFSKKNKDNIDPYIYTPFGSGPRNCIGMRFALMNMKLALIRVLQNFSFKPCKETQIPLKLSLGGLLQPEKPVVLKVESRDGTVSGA
Caspase-3 (Homo sapiens), sequence (P42574 whole entry, looked up): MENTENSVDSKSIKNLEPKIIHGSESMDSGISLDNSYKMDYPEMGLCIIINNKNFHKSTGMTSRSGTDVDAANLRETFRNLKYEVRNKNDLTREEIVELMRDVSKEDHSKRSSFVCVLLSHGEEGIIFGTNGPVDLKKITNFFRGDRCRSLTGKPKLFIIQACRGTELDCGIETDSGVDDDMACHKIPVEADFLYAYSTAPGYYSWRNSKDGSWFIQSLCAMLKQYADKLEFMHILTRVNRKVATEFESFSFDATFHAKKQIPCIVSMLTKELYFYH
Cytochrome P450 2C19 (Homo sapiens), sequence (P33261 whole entry, looked up): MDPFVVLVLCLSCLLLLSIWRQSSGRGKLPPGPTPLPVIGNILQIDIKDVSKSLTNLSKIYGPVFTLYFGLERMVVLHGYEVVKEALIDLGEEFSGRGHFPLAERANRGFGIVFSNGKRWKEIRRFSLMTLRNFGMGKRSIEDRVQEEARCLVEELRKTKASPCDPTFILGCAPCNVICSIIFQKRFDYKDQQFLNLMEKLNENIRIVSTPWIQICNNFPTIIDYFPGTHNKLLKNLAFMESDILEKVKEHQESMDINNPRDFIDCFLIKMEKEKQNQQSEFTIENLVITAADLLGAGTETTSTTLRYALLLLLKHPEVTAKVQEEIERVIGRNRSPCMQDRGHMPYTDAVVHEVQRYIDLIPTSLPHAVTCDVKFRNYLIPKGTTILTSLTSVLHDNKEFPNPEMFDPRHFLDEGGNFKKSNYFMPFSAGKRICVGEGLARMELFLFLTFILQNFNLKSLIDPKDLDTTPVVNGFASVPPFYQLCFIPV

COc1cc(C(=O)NC2CCN(C)CC2)ccc1Nc1ncc2c(n1)N(C1CCCC1)CC(F)(F)C(=O)N2C
active: BCL2L11 (gene 10018) 46.5 µM | [2] 4.65 µM | [4] 4.65 µM | Caspase-3 (Homo sapiens) 11.1 µM | [6] 4.65 µM | [7] 16.2 µM | [8] 0.151 µM | [9] 4.65 µM | CYP2C9 (gene 1559) 3.9 µM | CYP2E1 (gene 1571) 22.9 µM | CYP4A11 (gene 1579) 3.34 µM | [11] 83 µM | [13] 9.31 µM
inactive: [1] | [3] | [5] | CYP2C8 (gene 1558) | [10] | [12]

Cc1cn([C@H]2C[C@H](N=[N+]=[N-])[C@@H](CO)O2)c(=O)[nH]c1=O
not listed: [9]
inactive: all other assays above

O=C(O)Cn1c(=O)n(Cc2ccc(Br)cc2F)c(=O)c2ccc(Cl)cc21
active: [8] 32.7 µM | CYP2C8 (gene 1558) 17 µM | CYP2E1 (gene 1571) 25.8 µM
not listed: [9] | [10]
inactive: all other assays above

CN(C)c1ccc(C(=C2C=CC(=[N+](C)C)C=C2)c2ccc(N(C)C)cc2)cc1
active: [1] 20.7 µM | BCL2L11 (gene 10018) 23.5 µM | [2] 5.32 µM | [3] 5 µM | Caspase-3 (Homo sapiens) 12.1 µM | [6] 2.05 µM | [8] 3.45 µM | CYP2C8 (gene 1558) 3.61 µM | CYP2C9 (gene 1559) 3.82 µM | CYP2E1 (gene 1571) 2.31 µM | CYP4A11 (gene 1579) 3.37 µM | [11] 1.38 µM | [12] 88.8 µM | [13] 67.6 µM
inactive: [4] | [5] | [7]

NC(=O)c1nc(-c2cccc(-c3cc(F)ccc3OCC(F)(F)C(F)(F)F)c2)n[nH]1
active: [1] 92.8 µM | BCL2L11 (gene 10018) 74.2 µM | CYP2E1 (gene 1571) 16.9 µM | CYP4A11 (gene 1579) 12.3 µM | [10] 81.1 µM | [11] 78.1 µM | [13] 84.4 µM
inactive: all other assays above

OCCO
active: Caspase-3 (Homo sapiens) 9.97 µM
not listed: [9] | [12]
inactive: all other assays above
